Test results as given in PubChem BioAssay AID434955 (Southern Research Specialized Biocontainment Screening …, 2010).
The whole screen tested about 330,000 compounds, of which about 880 (0.27%) were called active. Inconclusive results (about 1%) are left out. The rule behind the calls is not given here. A selection follows.

Assay: beta-lactam sensitization of Mtb H37Rv, H37Rv (AID 434955);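 note: growth measured after seven days incubation then overnight dye step; 0% = bacteria only wells and 100% = bacteria with antibiotic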
Details: M. tuberculosis H37Rv growth with meropenem, percent inhibition, at 25 µM
[1] = measured here: primary screen without meropenem

COCCNC(=O)C(c1ccc(O)cc1)N(C(=O)CCC(=O)Nc1nccs1)c1ccc(C)cc1 (stereo not drawn)
inhibition (stronger effect = higher value): -3.29% (inactive)
inhibition [1]: -1.6%

O=C(Cn1cnc2c(cnn2-c2ccc(F)cc2)c1=O)NCCc1ccccc1
inhibition (stronger effect = higher value): 8.42% (inactive)
inhibition [1]: 5.1%

CCOC(=O)C1CCN(C(=O)Cc2c(C(=O)O)[nH]c3ccccc23)CC1
inhibition (stronger effect = higher value): 11.4% (inactive)
inhibition [1]: 8.1%

COCc1cc(C)nc2sc3c(=O)n(-c4cccc5ccccc45)nnc3c12
inhibition (stronger effect = higher value): 41.4% (inactive)
inhibition [1]: -9.11%

CN(c1ccccc1)S(=O)(=O)c1cccc(C(=O)NNC(=O)c2ccncc2)c1
inhibition (stronger effect = higher value): -14.5% (inactive)
inhibition [1]: 10.4%

COc1ccccc1C(=O)N/C(=C/c1ccco1)C(=O)Nc1ccc(C(=O)O)cc1
inhibition (stronger effect = higher value): 5.03% (inactive)
inhibition [1]: 3.35%

CCOC(=O)C(=O)C1C(=O)Nc2ccccc21 (stereo not drawn)
inhibition (stronger effect = higher value): 5.13% (inactive)
inhibition [1]: 3%

COc1cc(NS(=O)(=O)c2ccc(NC(=O)c3ccc(S(=O)(=O)N4CCCCC4)cc3)cc2)ncn1
inhibition (stronger effect = higher value): -5.84% (inactive)
inhibition [1]: -4.25%

Cc1ccc(C(=O)N2CCC(n3nccc3NC(=O)Nc3cccc(F)c3)CC2)cn1
inhibition (stronger effect = higher value): -9.41% (inactive)
inhibition [1]: -4.97%

COc1ccccc1N(C(=O)Cn1nnc2ccccc21)C(C(=O)NCc1ccco1)c1ccc(C)o1 (stereo not drawn)
inhibition (stronger effect = higher value): -4.29% (inactive)
inhibition [1]: -5.41%

CCN(Cc1nc2ccccc2c(=O)[nH]1)Cc1cc(=O)oc2cc(C)c(C)cc12
inhibition (stronger effect = higher value): 1.77% (inactive)
inhibition [1]: -4.21%

COc1cccc(N2CC(NC(=O)c3ccc4ccccc4c3)CC2=O)c1 (stereo not drawn)
inhibition (stronger effect = higher value): -3.62% (inactive)
inhibition [1]: 10.2%

O=C(CC1OC(=O)c2ccccc21)NC1CCCCC1 (stereo not drawn)
inhibition (stronger effect = higher value): 2.15% (inactive)
inhibition [1]: 2.66%

COc1ccccc1CCCNC(=O)C1CCC(=O)N(CCN2CCOCC2)C1 (stereo not drawn)
inhibition (stronger effect = higher value): 1.01% (inactive)
inhibition [1]: -9.27%

Cc1cc(C)c2nc3nc(C)cc(C)c3c(N)c2c1
inhibition (stronger effect = higher value): 6.08% (inactive)
inhibition [1]: 4.53%

CCC(C)N(C(=O)COC(=O)c1nc(Cl)ccc1Cl)C1CCS(=O)(=O)C1 (stereo not drawn)
inhibition (stronger effect = higher value): -10.3% (inactive)
inhibition [1]: -10.3%

CCn1c(CNC(=O)c2ccco2)nnc1SCC(=O)Nc1cccc(F)c1
inhibition (stronger effect = higher value): -8.4% (inactive)
inhibition [1]: -1.57%

O=c1cc(CN2CCN(c3cccc(Cl)c3)CC2)c2cc3c(cc2o1)CCCC3
inhibition (stronger effect = higher value): -11.5% (inactive)
inhibition [1]: 1.9%

COc1ccc(-c2ccc(OC(=O)NC3CCS(=O)(=O)C3)cc2)cc1 (stereo not drawn)
inhibition (stronger effect = higher value): 87.1% (inactive)
inhibition [1]: 66.5%

COCCOC(=O)C1=C(C)NC(=O)NC1c1cc2c(cc1Br)OCO2 (stereo not drawn)
inhibition (stronger effect = higher value): -3.19% (inactive)
inhibition [1]: 0.53%

Cc1ccc(C(=O)N2CCN(S(=O)(=O)N3CCOCC3)CC2)cc1
inhibition (stronger effect = higher value): -7.62% (inactive)
inhibition [1]: -3.45%

CC(C)Cc1ccc(S(=O)(=O)N2CCN(C(=O)c3ccco3)CC2)cc1
inhibition (stronger effect = higher value): 1.6% (inactive)
inhibition [1]: -4.13%

C/C(=N/O)c1ccc(N2C(=O)C3C4C=CC(C3C2=O)C2C3C(=O)N(c5ccc(/C(C)=N/O)cc5)C(=O)C3C42)cc1 (stereo not drawn)
inhibition (stronger effect = higher value): -4.77% (inactive)
inhibition [1]: -7.58%

Cc1ccc(S(=O)(=O)N(CC(O)CN2C(=O)NC(C)(C)C2=O)c2cccc([N+](=O)[O-])c2)cc1 (stereo not drawn)
inhibition (stronger effect = higher value): 16.4% (inactive)
inhibition [1]: 4.68%

CC/S(CC1CC1(Cl)Cl)=N\S(=O)(=O)c1ccc(C)cc1 (stereo not drawn)
inhibition (stronger effect = higher value): -10.6% (inactive)
inhibition [1]: -11.9%

CCOc1cc(NC(=O)CCl)c(OCC)cc1NC(C)=O
inhibition (stronger effect = higher value): 90.5% (inactive)
inhibition [1]: 98.2%

CC(C)CCOc1ccc(C(=O)C[N+]2(C)CCOCC2)cc1
inhibition (stronger effect = higher value): -6.59% (inactive)
inhibition [1]: 4.15%

COC(=O)C(C)N=Cc1ccccc1 (stereo not drawn)
inhibition (stronger effect = higher value): -4.31% (inactive)
inhibition [1]: 0.46%

O=C(C1CC(=O)N(C2CCCCC2)C1)N1CCN(c2ccccc2)CC1 (stereo not drawn)
inhibition (stronger effect = higher value): 0.44% (inactive)
inhibition [1]: 1.29%

O=[N+]([O-])c1c(NCCO)cc(Sc2nc3ccccc3s2)c2nonc12
inhibition (stronger effect = higher value): 95.6% (inactive)
inhibition [1]: 96%

O=C(NCc1ccc2c(c1)OCO2)c1cc([N+](=O)[O-])ccc1N1CCOCC1
inhibition (stronger effect = higher value): -1.78% (inactive)
inhibition [1]: -2.18%

COc1ccc(NC(=O)COc2ccc(C(=O)c3ccc(F)cc3)cc2)cc1S(N)(=O)=O
inhibition (stronger effect = higher value): 7.84% (inactive)
inhibition [1]: 10.7%

N#Cc1ccc(COC(=O)Cn2nnc(-c3ccccc3)n2)cc1
inhibition (stronger effect = higher value): 2.69% (inactive)
inhibition [1]: 0.73%

O=C(COC(=O)Cc1ccccc1F)NNC(=O)c1ccc(Cl)cc1
inhibition (stronger effect = higher value): -6.06% (inactive)
inhibition [1]: 20.8%

CC(=O)Nc1ccc(NC(=O)CSc2nnnn2-c2ccccc2F)cc1
inhibition (stronger effect = higher value): -2.11% (inactive)
inhibition [1]: -2.67%

CC(C)c1nc(CNC(=O)CC2C(=O)NCCN2Cc2ccoc2)cs1 (stereo not drawn)
inhibition (stronger effect = higher value): -7.57% (inactive)
inhibition [1]: -8.36%

O=C(CC1SC(=Nc2ccccc2F)N(CCN2CCOCC2)C1=O)Nc1ccc(F)cc1F (stereo not drawn)
inhibition (stronger effect = higher value): 3.51% (inactive)
inhibition [1]: 2.75%

CCc1ccc(-c2cc3c(=O)n(CC(=O)NCCCN4CCN(Cc5ccccc5)CC4)nc(C)n3n2)cc1
inhibition (stronger effect = higher value): 99.7% (inactive)
inhibition [1]: 99.5%

CO/N=C(/CS(=O)(=O)c1ccc(Br)cc1)c1ccc(OC)cc1
inhibition (stronger effect = higher value): -4.01% (inactive)
inhibition [1]: -5.94%
